# Source: the supplement of paper PMC12669032
# Unmarked numbers belong to inactive results.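 The calls were made as follows: active = AUC reduced over 20% with Padj below 0.05 in at least 2 of 3 replicates; inactive = otherwise.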
# What was measured:
# Test in all cases: growth AUC relative to DMSO control (median of replicates) (fraction); higher = more growth (less inhibition), active = hit call of the paper
# Settings in all cases: 20 µM; 24 h
# Akkermansia muciniphila = tested on: Akkermansia muciniphila
# Summary of the method: (§1)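 Area under the growth curve was normalised to the plate median of solvent-only wells, except on the industrial chemical plate, where row and column medians were used. Curves came from gut bacterial monocultures grown anaerobically at 37 °C in mGAM with 20 µM compound (1% DMSO), starting at OD600 0.05 and read at OD600 every hour for 24 h. The minimum OD of each curve was set to 0, and values are medians of three biological replicates grown on separate days.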
# Bacteroides caccae = tested on: Bacteroides caccae
# Summary of the method: as §1
# Bacteroides clarus = tested on: Bacteroides clarus
# Summary of the method: as §1
# Bacteroides dorei = tested on: Bacteroides dorei
# Summary of the method: as §1
# Bacteroides stercoris = tested on: Bacteroides stercoris
# Summary of the method: as §1
# [1] = tested on: Bacteroides thetaiotaomicron
# Summary of the method: as §1
# Bacteroides uniformis = tested on: Bacteroides uniformis
# Summary of the method: as §1
# [2] = tested on: Bifidobacterium longum subsp. longum
# Summary of the method: as §1
# Clostridium difficile = tested on: Clostridium difficile
# Summary of the method: as §1
# Collinsella aerofaciens = tested on: Collinsella aerofaciens
# Summary of the method: as §1
# Coprococcus comes = tested on: Coprococcus comes
# Summary of the method: as §1
# Escherichia coli ED1a = tested on: Escherichia coli ED1a
# Summary of the method: as §1
# Escherichia coli IAI1 = tested on: Escherichia coli IAI1
# Summary of the method: as §1
# Eubacterium rectale = tested on: Eubacterium rectale
# Summary of the method: as §1
# [3] = tested on: Fusobacterium nucleatum subsp. animalis
# Summary of the method: as §1
# Lactobacillus gasseri = tested on: Lactobacillus gasseri
# Summary of the method: as §1
# Lactobacillus paracasei = tested on: Lactobacillus paracasei
# Summary of the method: as §1
# Odoribacter splanchnicus = tested on: Odoribacter splanchnicus
# Summary of the method: as §1
# [4] = tested on: Parabacteroides distasonis
# Summary of the method: as §1
# Parabacteroides merdae = tested on: Parabacteroides merdae
# Summary of the method: as §1
SMILES,growth AUC (Akkermansia muciniphila),growth AUC (Bacteroides caccae),growth AUC (Bacteroides clarus),growth AUC (Bacteroides dorei),growth AUC (Bacteroides stercoris),growth AUC [1],growth AUC (Bacteroides uniformis),growth AUC [2],growth AUC (Clostridium difficile),growth AUC (Collinsella aerofaciens),growth AUC (Coprococcus comes),growth AUC (Escherichia coli ED1a),growth AUC (Escherichia coli IAI1),growth AUC (Eubacterium rectale),growth AUC [3],growth AUC (Lactobacillus gasseri),growth AUC (Lactobacillus paracasei),growth AUC (Odoribacter splanchnicus),growth AUC [4],growth AUC (Parabacteroides merdae)
Nc1ncn[nH]1,0.877,1.04,1.01,1.02,0.931,1.01,0.997,1.02,1.01,0.995,0.974,1.02,1.01,0.987,1.1,0.942,0.995,1.03,1.02,0.981
Cn1cc(-c2ccccc2)c(=O)c(-c2cccc(C(F)(F)F)c2)c1,0.9,0.923,0.999,1.01,1.06,0.967,0.977,1.04,0.994,0.939,1.02,0.978,0.968,0.998,0.907,0.963,0.983,0.974,0.999,0.943
CC(C1CC1)C(O)(Cn1cncn1)c1ccc(Cl)cc1 (mixture of isomers),1.04,0.83,0.987,0.941,1.41,0.893,0.929,1.09,0.966,0.926,0.936,1.01,0.971,1.02,1.09,0.975,1.06,0.8,1.01,0.988
COc1cc(OC)nc(NC(=O)NS(=O)(=O)c2ncccc2C(=O)N(C)C)n1,1,0.94,0.98,0.957,1.11,1.01,1.01,0.96,1,0.965,0.966,1.05,0.972,0.999,1.05,0.93,0.889,1.03,1.02,0.988
CNc1cnn(-c2cccc(C(F)(F)F)c2)c(=O)c1Cl,0.94,0.979,1.02,1.01,0.914,0.994,0.991,0.989,0.937,1.03,0.978,0.99,0.981,0.995,0.946,0.975,0.943,0.992,1.01,0.989
CCCCN(CCCC)N=O,0.985,1.01,1.02,1.01,1,1,1,1.01,1.01,1.03,0.982,0.995,1,1.02,1.02,1.11,1.02,1,1.16,1.01
CCS(=O)(=O)Cc1ccccc1OC(=O)NC,1.05,0.949,1,0.994,1.1,0.971,0.995,1.01,0.977,1.05,0.996,1,1,1.07,1.03,0.958,1.02,1,0.98,0.983
CN(C)C(=O)Nc1ccc(Cl)cc1,0.948,1.02,0.971,1.01,1.05,0.973,1.02,0.99,0.979,1.03,0.985,1.01,0.97,0.996,1.02,1.05,1.03,0.963,0.938,1
CSc1nc(N=[N+]=[N-])nc(NC(C)C)n1,0.963,1.04,0.993,1.04,0.975,1.02,1.07,0.849,1.02,0.998,0.963,1.02,1.01,1.05,0.812,1.15,0.938,1.02,1.02,1
CCN(CC)c1c([N+](=O)[O-])cc(C(F)(F)F)c(N)c1[N+](=O)[O-],0.987,0.94,0.977,0.956,1.09,0.88,0.972,0.913,1,1,0.982,1.05,1.02,0.977,1.06,1.04,1.06,0.955,0.897,0.928
Cc1cnc(C2=NC(C)(C(C)C)C(=O)N2)c(C(=O)O)c1 (stereo not given),1.05,0.987,0.993,1.02,0.976,1.01,1.01,1.03,1.01,1.02,1,0.999,1.01,0.985,0.976,1.04,0.939,0.953,1.07,1.02
CNc1nc(C)c(C)c(OC(=O)N(C)C)n1,0.975,0.99,0.953,1.02,0.963,0.986,1.04,1.04,0.987,0.994,0.998,1.01,0.957,1.05,1.09,1.03,0.971,0.985,1.01,0.998
CCCC1COC(Cn2cncn2)(c2ccc(Cl)cc2Cl)O1 (stereo not given),1.02,0.952,0.912,0.945,0.854,0.902,0.871,0.97,0.956,0.981,0.941,0.979,0.972,0.545 (active),1,0.968,0.936,0.977,0.837,0.855
C/C(=N\NC(=O)Nc1cc(F)cc(F)c1)c1ncccc1C(=O)[O-].[Na+],1.33,1,1.01,0.77,1.05,1.01,0.946,0.987,1,0.965,1.01,0.973,0.995,1.12,1.09,0.796,0.975,1.07,0.875,1.01
CC(C)C(C(=O)OC(C#N)c1cccc(Oc2ccccc2)c1)c1ccc(OC(F)F)cc1 (stereo not given),0.959,0.981,0.956,1.02,1.08,0.987,1.01,0.965,1.01,1.01,1.02,0.998,0.979,0.848,0.968,1.01,1.02,1.07,0.983,0.971
C=CCNC(=O)c1c([Si](C)(C)C)sc(C)c1C,0.751,0.964,0.973,0.978,0.961,0.96,0.973,0.966,0.968,0.981,0.984,0.972,1.01,0.967,0.894,1.05,0.986,0.97,1.01,0.973
c1nc[n]([Sn]([CH]2CCCCC2)([CH]2CCCCC2)[CH]2CCCCC2)n1,1.02,0.997,0.86,0.939,0.935,0.955,0.901,0.506,0.951,0.814,0.723,1.06,1.06,0.908,1.03,1.03,0.972,1.03,0.927,0.746 (active)
CCS(=O)Cc1ccccc1OC(=O)NC (stereo not given),1.22,0.98,0.986,0.943,0.992,1,0.945,0.966,0.979,0.977,1.01,0.977,0.971,1.11,1.05,0.854,1.01,0.975,0.8,0.997
CC(=O)O.CC(=O)O.CC(=O)O.NC(N)=NCCCCCCCCNCCCCCCCCN=C(N)N,0.692,0.639 (active),0.523 (active),0.0196 (active),0.0269 (active),0.0154 (active),0.158 (active),0.195 (active),0.869,0.871,0.0653 (active),0.966,0.822,0.0201 (active),0.729,0.89,0.834,0.0272 (active),0.213 (active),0.025 (active)
CC1(C)C(C=C(Cl)Cl)C1C(=O)OC(C#N)c1cccc(Oc2ccccc2)c1 (mixture of isomers),1.14,0.963,1,0.996,1.11,0.981,1.01,0.984,1.04,0.966,1,1.01,0.987,1.02,1.04,0.865,1.02,1.03,0.982,0.984
CNC1=C(c2cccc(C(F)(F)F)c2)C(=O)C(c2ccccc2)O1 (stereo not given),0.993,1.02,0.953,1.01,1.01,0.986,0.972,0.888,1.08,1.02,1.06,0.998,0.992,1,0.969,0.985,0.781,1.07,0.951,0.969
N#Cc1c[nH]cc1-c1cccc(Cl)c1Cl,0.905,0.819,0.9,0.871,0.884,0.835,0.816,1.09,0.901,0.935,0.948,1.01,0.981,1.06,0.797,1.06,1.07,0.732,0.804,0.941
Clc1cccc(Cl)c1Cl,0.898,1.04,0.992,0.997,0.945,1.02,1.01,1.04,0.996,0.973,1.01,0.985,0.997,0.982,1,1.02,1.03,1,1,1.01
CO/C=C(/C(=O)OC)c1ccccc1Oc1cc(Oc2ccccc2C#N)ncn1,1.05,1.01,0.967,0.997,0.864,0.965,0.914,0.977,0.973,0.994,0.964,0.991,0.976,0.948,0.969,0.908,1.06,0.959,0.9,0.955
C#CCOc1ccc(CCNC(=O)C(OCC#C)c2ccc(Cl)cc2)cc1OC (stereo not given),1.02,0.94,0.948,0.957,0.898,0.951,0.901,1.02,0.981,1,0.992,1.01,0.996,1.04,0.943,0.926,0.98,1.03,0.689 (active),0.948
CC(Oc1ccc(Oc2nc3ccc(Cl)cc3o2)cc1)C(=O)O (racemic),0.992,1.05,0.995,0.996,1.25,0.996,0.962,1.03,0.987,1.03,1.05,1.02,0.997,1.03,1.12,1.04,1.07,0.923,1.04,0.97
CCCCNC(=O)n1c(NC(=O)OC)nc2ccccc21,1.04,0.999,0.979,1,1.01,0.999,1.02,0.984,0.955,0.993,1.04,1.04,0.977,0.917,0.976,1.01,0.997,1.04,0.945,0.965
